From PubChem BioAssay AID1220 (Sanford-Burnham Center for Chemical Genomics, 2008)
Among all 190,000 compounds or so, about 1,300 (0.68%) were called active. What follows is part of a selection rich in actives, with near analogues and random picks from the rest. Values without a mark were called inactive. No stated cut-off is given here; in the data, active means inhibition above about 50%; inactive means the rest.

What follows are compounds tested against Mannose-6-phosphate isomerase (Homo sapiens) (UniProt P34949) (assay: MPI inhibition at elevated mannose 6-phosphate – biochemical, fluorescence intensity, high mannose 6-phosphate, primary screen (AID 1220)). Settings: recombinant PMI enzyme, coupled fluorescence intensity; at 20 µM; active compounds read high.
Mannose-6-phosphate isomerase (Homo sapiens), sequence (P34949 whole entry, looked up): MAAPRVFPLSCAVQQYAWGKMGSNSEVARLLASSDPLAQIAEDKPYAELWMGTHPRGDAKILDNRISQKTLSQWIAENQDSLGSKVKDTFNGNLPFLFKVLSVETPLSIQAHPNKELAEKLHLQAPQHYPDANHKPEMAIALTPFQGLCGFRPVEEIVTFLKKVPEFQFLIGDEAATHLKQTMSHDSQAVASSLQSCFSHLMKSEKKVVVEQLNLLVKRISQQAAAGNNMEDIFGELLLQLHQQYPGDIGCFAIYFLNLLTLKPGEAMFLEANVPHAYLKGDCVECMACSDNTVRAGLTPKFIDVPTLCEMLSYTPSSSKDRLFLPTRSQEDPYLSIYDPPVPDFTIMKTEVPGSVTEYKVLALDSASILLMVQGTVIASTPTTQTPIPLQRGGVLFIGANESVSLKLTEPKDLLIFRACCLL

COC(=O)c1ccccc1N/C=C1\CCc2c(c(C)nn2-c2ccccn2)C1=O was tested, and the inhibition was 73.6% (active).
With Cc1cccc(C)c1OCC(=O)Nc1nnc(C2CCCO2)s1 (stereo not given) the inhibition was 53.1% (active).
With CCCCOC(=O)c1ccc(NC(=S)NC(=O)c2c(Cl)cnn2C)cc1 the inhibition was 62.3% (active).
For CC1(C)CC(=O)C(C=Nc2ccc(NC3=C(C#N)C(=O)CC(C)(C)C3)cc2)=C(O)C1, the inhibition was 60.4% (active).
Oc1ccc(NCc2cccc(OCc3ccccc3)c2)cc1 was tested, and the inhibition was 58.9% (active).
In the case of Oc1ccc(NCc2cccc(OCc3ccc(F)cc3)c2)cc1, the inhibition is reported as 51.3% (active).
With CC(C)C(=O)N1c2ccccc2NC2=C(C(=O)CCC2)C1c1ccc(N(C)C)cc1 (stereo not given) the inhibition was 60.7% (active).
In the case of O=[N+]([O-])c1ccc(Cl)c(C2Nc3cccc4cccc(c34)N2)c1, the inhibition is reported as 60.2% (active).
COc1cc(CN2CCN(Cc3ccc(C)cc3)CC2)c([N+](=O)[O-])cc1OC was tested, and the inhibition was 61.5% (active).
For COc1cc(CN2CCN(Cc3ccc([N+](=O)[O-])cc3)CC2)c([N+](=O)[O-])cc1OC, the inhibition was 56.3% (active).
With COc1cccc(CN2CCN(Cc3cc(OC)c(OC)cc3[N+](=O)[O-])CC2)c1 the inhibition was 53.2% (active).
In the case of COCCCn1c(=N)c(C(=O)NCC2CCCO2)cc2c(=O)n3cccc(C)c3nc21 (stereo not given), the inhibition is reported as 53.6% (active).

In order of rising inhibition:
1. CCOC(=O)N1CCC2(CC1)C(C#N)=C(N)Oc1c2c(C)nn1-c1cccc(Cl)c1  -99.5%
2. Fc1ccc(COc2cccc(CNCc3ccncc3)c2)cc1  -15.5%
3. COc1ccccc1CNC(=O)Nc1cccs1  -15.1%
4. COc1cccc(C(=O)N2CCN(Cc3ccccc3[N+](=O)[O-])CC2)c1  -13.8%
5. O=[N+]([O-])c1cccc(C2Nc3cccc4cccc(c34)N2)c1  -12.5%
6. CCOC(=O)c1ccccc1N/C=C1\CCCCC1=O  -11.5%
7. CCN1CCCn2c1nc1c2c(=O)n(C)c(=O)n1C  -4.6%
8. O=C(CN(c1ccc(Br)cc1)S(=O)(=O)c1ccc(Cl)c([N+](=O)[O-])c1)NCCc1ccccc1  -3.9%
9. CC1CCCCN1C(=O)CSc1nnc(-c2c[nH]c3ccccc23)o1 (stereo not given)  -3.8%
10. O=[N+]([O-])c1ccc(COc2cccc(CNc3ccc(F)cc3)c2)cc1  -3.6%
11. COC(=O)c1ccc(NC(=S)NC(=O)c2c(Cl)cnn2C)cc1  -3.2%
12. COc1cccc2c(=O)cc(C)n(CC(=O)Nc3ccccc3C)c12  -2.8%
13. O=C(COc1ccc([N+](=O)[O-])cc1)NCc1ccncc1  -2.2%
14. Fc1ccccc1COc1ccc2ccccc2c1CNc1nn[nH]n1  -1.6%
15. CCS(=O)(=O)c1c(S(=O)(=O)CC)c2ccccn2c1C(N)=O  -1%
16. CCNc1nc(Cl)nc(NCCOc2ccc(C)cc2)n1  0.4%
17. c1ccc(COc2cccc(CNn3cnnc3)c2)cc1  0.5%
18. Cc1cccc(C(C)C)c1NC(=O)C1CN(S(=O)(=O)c2ccccc2)CCN1S(=O)(=O)c1ccccc1 (stereo not given)  1.2%
19. CCN1C(=O)C2C(c3cccc(F)c3)NC(CC)(C(=O)OC)C2C1=O (stereo not given)  2.1%
20. Cn1c(=O)[nH]c(=O)c2c1nc(N1CCCC1)n2CC(O)COc1ccccc1 (stereo not given)  3.3%
21. CSc1ccc(CN2CCN(Cc3ccc([N+](=O)[O-])cc3)CC2)cc1  4%
22. COCCCn1c(=N)c(C(=O)NCC2CCCO2)cc2c(=O)n3ccccc3nc21 (stereo not given)  5.1%
23. COC(=O)c1ccccc1NC(=S)N1CCN(c2ccccn2)CC1  5.5%
24. Cc1ccc(OCC(=O)Nc2nnc(C3CCCO3)s2)c(Br)c1 (stereo not given)  5.8%
25. O=S(=O)(Cc1ccccc1)NCC1CCCN(Cc2ccc3nonc3c2)C1 (stereo not given)  7.4%
26. CC1SCCN1S(=O)(=O)c1ccc2ccccc2c1 (stereo not given)  7.8%
27. COc1ccc(CC(=O)N2CCN(c3ccccn3)CC2)cc1  8.3%
28. CN(C)S(=O)(=O)c1cccc(NC(=O)c2ccc(N3CCOCC3)c([N+](=O)[O-])c2)c1  8.9%
29. Nc1nc(F)cc(NCc2ccccc2)n1  10.5%
30. COc1ccc(CNCc2ccco2)cc1OCc1ccccc1  10.6%
31. COc1cccc(CN2CCN(C(=O)Nc3ccc([N+](=O)[O-])cc3)CC2)c1  10.7%
32. COc1cc(CN2CCN(c3ccc(C)cc3)CC2)cc([N+](=O)[O-])c1O  10.7%
33. CS(=O)(=O)N1CCN(Cc2ccc([N+](=O)[O-])cc2)CC1  11.9%
34. COc1ccc(CN=CC2=C(O)CC(C)(C)CC2=O)cc1  12.4%
35. CC(=O)N1c2ccccc2NC2=C(C(=O)CCC2)C1c1ccc(F)cc1 (stereo not given)  13.6%
36. CCCn1c(=N)c(C(=O)NCC2CCCO2)cc2c(=O)n3cccc(C)c3nc21 (stereo not given)  13.9%
37. COc1ccccc1N1CCN(C(=O)c2ccc3c(Cl)c4c(nc3c2)CCCC4)CC1  14.1%
38. O=[N+]([O-])c1ccc(C2Nc3cccc4cccc(c34)N2)cc1  14.6%
39. Cc1ccc(CN2CCN(/N=C/c3ccc(Cl)c([N+](=O)[O-])c3)CC2)cc1  15.3%
40. CCC(=O)N1c2ccccc2NC2=C(C(=O)CCC2)C1c1ccc(N(C)C)cc1 (stereo not given)  16.3%
41. CCCCOC(=O)c1ccc(NC(=S)NC(=O)c2c(Cl)cnn2CC)cc1  17.1%
42. CCCC(=O)Nc1nnc(C2CCCO2)s1 (stereo not given)  17.6%
43. O=[N+]([O-])c1ccc(COc2cccc(CNc3ccc(Br)cc3)c2)cc1  19.9%
44. CCOC(=O)Cn1c(-c2cccnc2Cl)nc2cc(Cl)c(Cl)cc21  21.1%
45. CC1(C)CC(=O)C(C=Nc2ccc(O)cc2)=C(O)C1  21.8%
46. CNc1ccc(Br)cc(C(=O)/C=C/c2cccc(Cl)c2Cl)c1=O  24.7%
47. CC1(C)CC(=O)C(C=Nc2ccc(N)cc2)=C(O)C1  33.3%
48. Cn1c(NC(=O)C2CCCO2)cc(=O)n(C)c1=O (stereo not given)  42.3%
